Results published in PubChem BioAssay AID492998 (Southern Research Specialized Biocontainment Screening …, 2010).
Screen size: about 2,300 compounds; about 550 (24%) were called active. No rule for the calls is given here. A selection follows. Potency and affinity values are given separately.

Assay: Vero E6 cell cytotoxicity, dose response, cytotoxicity control for non-replicating M. tuberculosis project, secondary assay (AID 492998);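 also: 100% = vehicle-treated cells and 0% = background wells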
Settings: series mostly up to 20 µM; viability: at the top concentration

Compound | viability
COC(=O)CCCC(=O)N1CCCC(C(=O)c2ccc(-c3ccccc3)cc2)C1 (stereo not given) | 105% (inactive)
CSc1nnc(Cc2ccc3c(c2)OCO3)o1 | 103% (inactive)
COc1cccc(/C=N/N2C(=O)CSC2=S)c1O | 81% (inactive)
O=C(OCn1nnc2ccccc2c1=O)c1cccs1 | 104% (inactive)
COc1ccc2cc(C(=O)C3CCCN(Cc4cccc(C)n4)C3)ccc2c1 (stereo not given) | 73% (inactive)
S=c1c2c(nc3nc[nH]n13)CCC2 | 101% (inactive)
CC1(C)CC(=O)C2=C(C1)OC(N)=C(C#N)C2C#Cc1ccccc1 (stereo not given) | 101% (inactive)
Cc1ccc(NC(=O)C(=O)NNC(=O)c2ccccc2C)cc1Cl | 87.8% (inactive)
O=C(NC1CCOc2ccccc21)c1ccc(Cl)nc1 (stereo not given) | 92.5% (inactive)
CCOC(=O)COc1ccc(C(=O)Nc2cccc(Cl)c2C)cc1 | 91.2% (inactive)
CCOC(=O)C(=CNNc1cccc(Cl)c1)C(=O)OCC | 90.4% (inactive)
Cc1cc(OCCOCCNCc2ccccc2)ccc1C(C)C | 95.5% (inactive)
O=C(OCC#CCSc1nc2ccccc2o1)c1ccco1 | 96.6% (inactive)
COc1ccc(O)c(C(=O)CC(=O)c2ccc(F)cc2)c1 | 74% (inactive)
O=C(Nc1ccccc1N1CCCC1)c1cccc(F)c1 | 103% (inactive)
C/C(=N\O)c1cc(Cl)ccc1O | 94.6% (inactive)
O=C(CCNc1cccc(F)c1)c1cccc([N+](=O)[O-])c1 | 81% (inactive)
CC12CC3CC(C)(C1)CC(C(=O)N1CCCC1)(C3)C2 | 110% (inactive)
CSc1ccc(CNc2ncc(-c3cccc([N+](=O)[O-])c3)n2C)cc1 | 95.1% (inactive)
COc1cccc(NC(=O)COC(=O)Cc2ccc(Br)cc2)c1 | 108% (inactive)
CC(C)(C)NCC1(CO)SC(N)=NC1=O (stereo not given) | 95.3% (inactive)
Cc1cc(C)nc(SC2CC(=O)N(c3ccc(C)c(C)c3)C2=O)n1 (stereo not given) | 72.2% (inactive)
Cc1ccc2nc(C)c3c(c2c1)COC3 | 100% (inactive)
O=C(OCn1nnc2ccccc2c1=O)C1CCCCC1 | 94.4% (inactive)

Compound | viability
O=C(COc1ccccc1)NC1CCCCC1 | 107% (inactive)
Cc1cc2cc(CNC(=O)COc3ccccc3)ccc2n1C | 96.2% (inactive)
CC1CC(C)CN(CCOCCSc2ccc(Cl)cc2)C1 (stereo not given) | 87% (inactive)
COc1ccc(Cl)cc1N=Cc1c(O)c2ccccc2oc1=O | 76.4% (inactive)
O=C(COC(=O)c1cc(Br)ccc1Cl)NC1CCCC1 | 105% (inactive)
COC(=O)COc1ccc(S(=O)(=O)N2CCN(c3ccccc3F)CC2)cc1 | 102% (inactive)
O=C1/C(=C\c2ccco2)SC(=S)N1c1ccc(O)cc1 | 103% (inactive)
Cc1ccccc1OCCC(=O)OCC(=O)NNC(=O)c1cccs1 | 104% (inactive)
CCSc1ncc(/C=N/Nc2ccc(Cl)cc2)n1C | 90.2% (inactive)
O=C(COC(=O)CCc1c[nH]c2ccccc12)Nc1ccc([N+](=O)[O-])cc1 | 101% (inactive)
CCCCOC(=O)C1CCCC(C(=O)OCCCC)N1 (stereo not given) | 113% (inactive)
O=C(COc1ccc2c(c1)CCC2)Nc1ccccn1 | 95.7% (inactive)
O=C1NC(=O)N(Cc2ccc(F)cc2)C(=O)/C1=C\c1ccc([N+](=O)[O-])s1 | 93.5% (inactive)
O=C1NC(=O)N(Cc2ccco2)C(=O)/C1=C\c1cccn1CCOc1ccc(Cl)cc1 | 98.7% (inactive)
OC(CNCCc1ccc(C(F)(F)F)cc1)COc1cccc2ccccc12 (stereo not given) | 82% (inactive)
O=C(COC(=O)c1cc(Cl)ccc1O)c1ccc2c(c1)OCO2 | 105% (inactive)
O=C1CC(Sc2ncccn2)C(=O)N1c1ccccc1C(F)(F)F (stereo not given) | 102% (inactive)
CCOC(=O)c1c(NC(=O)C2COc3ccccc3O2)sc2c1CC(C)(C)NC2(C)C (stereo not given) | 85.6% (inactive)
CCOC(=O)CCS(=O)(=O)c1nc(-c2ccccc2)cc(C(F)(F)F)n1 | 95.2% (inactive)
CCOc1ccc2ccccc2c1/C=N/NC(=O)c1ccncc1 | 95.5% (inactive)
COc1ccc(NC(=O)Nc2ccc(O)c3ccccc23)cc1 | 75.5% (inactive)
Cc1ccc(S(=O)(=O)/N=C(\CCl)N2CCOCC2)cc1 | 96.7% (inactive)
Cc1cc(CN(C)C)c(O)c(C2(C)CCCCC2)c1 | 106% (inactive)
CCCCNC(=O)N1CCc2ccccc2C1 | 96.6% (inactive)

Compound | viability
CCOc1ccccc1OC(=O)c1cc2ccccc2oc1=O | 95.6% (inactive)
Cc1ccc(NC(=O)C2CC2c2ccccc2)cc1 (stereo not given) | 97.4% (inactive)
O=c1oc(-c2ccccc2[N+](=O)[O-])nc2ccccc12 | 92.6% (inactive)
CN(/N=C/c1ccc([N+](=O)[O-])o1)c1ccccc1 | 114% (inactive)
COc1ccc(OC)c(N2C(=O)NC(=O)/C(=C/c3ccc([N+](=O)[O-])s3)C2=O)c1 | 88.5% (inactive)
CCC(=O)N1CCN(c2cc3c(cc2F)c(=O)c(C(=O)O)cn3CC)CC1 | 97.8% (inactive)
O=C(COC(=O)c1ccccn1)Nc1cccc(Cl)c1Cl | 97.1% (inactive)
CCOC(=O)C1CCCN(Cc2nc(Cc3ccccc3Cl)no2)C1 (stereo not given) | 110% (inactive)
Cc1cc(Br)ccc1OCCCCN1CCC(C)CC1 | 98% (inactive)
CCCCCOc1ccc(CSC2=NCCN2)cc1[N+](=O)[O-] | 78% (inactive)
CCc1ccc(C(C)NC(=O)C2CCCO2)cc1 (stereo not given) | 109% (inactive)
CCS(=O)(=O)c1ncc(Cl)c(C(=O)Nc2ccc(S(=O)(=O)N3CCC(C)CC3)cc2)n1 | 88.8% (inactive)
Cc1ccc(-c2ccc(/C=N/NC(=O)CN3CCOCC3)o2)cc1[N+](=O)[O-] | 87.5% (inactive)
COc1cccc(NC(=O)c2ccc(Cn3cc([N+](=O)[O-])cn3)o2)c1 | 115% (inactive)
O=C(Nc1ccc(S(=O)(=O)N2CCOCC2)cc1)c1ccc([N+](=O)[O-])s1 | 74.6% (inactive)
CC1CCN(S(=O)(=O)c2cccc(C(=O)Oc3ccc([N+](=O)[O-])cc3)c2)CC1 | 101% (inactive)
CCN1CCN(Cc2cc(C(C)(C)C)c(O)c(C(C)(C)C)c2)CC1 | 98.1% (inactive)
O=C(N/N=C/c1ccc(OC(=O)c2cccs2)cc1)c1ccccn1 | 100% (inactive)
COc1cc(C2C3=C(CC(C)(C)CC3=O)OC(N)=C2[N+](=O)[O-])ccc1O (stereo not given) | 98.8% (inactive)
CC(C)CCNCC(O)CON=C1c2ccccc2-c2ccccc21 (stereo not given) | 82.9% (inactive)
O=C(O)c1ccc(NS(=O)(=O)/C=C/c2ccccc2)cc1O | 95.3% (inactive)
CCOc1ccc(NC(=O)CCC(=O)N/N=C/c2ccc([N+](=O)[O-])s2)cc1 | 78.7% (inactive)
Cc1cccc(NCc2ccc([N+](=O)[O-])s2)c1 | 87.4% (inactive)
CCCOC(=O)c1ccc(NC(=O)Cc2cccs2)cc1 | 109% (inactive)

Compound | viability
CCOC(=O)N/N=C\c1ccc([N+](=O)[O-])s1 | 81.2% (inactive)
O=C(N/N=C/c1ccc(Br)s1)c1ccccc1[N+](=O)[O-] | 79.6% (inactive)
O=C(NNc1ccc([N+](=O)[O-])cc1)c1ccccc1Cl | 101% (inactive)
Cc1ccc(C2=N/C(=C\c3cccnc3)C(=O)O2)cc1 | 106% (inactive)
CCOC(=O)c1cc(COc2cc(Cl)cc(Cl)c2)on1 | 98.4% (inactive)
O=C(c1cc2ccccc2o1)c1nc2c(n1O)CCCCC2 | 104% (inactive)
Nc1cccn2c(-c3ccc(Cl)cc3)cnc12 | 101% (inactive)
CC1(C(=O)OCC(=O)Nc2nnc(-c3ccccc3)o2)CC1(Cl)Cl (stereo not given) | 71.1% (inactive)
CCOC(=O)C1CCCc2c1[nH]c1c(C(N)=O)cccc21 (stereo not given) | 106% (inactive)
Cc1ccc(Oc2c(C(N)=O)cc([N+](=O)[O-])cc2[N+](=O)[O-])cc1 | 94.9% (inactive)
COc1cc(/C=C/c2ccc3c([N+](=O)[O-])cccc3n2)ccc1OCC(=O)O | 99.9% (inactive)
CCC1CCc2sc(C(=O)NNC(=O)c3ccncc3)cc2C1 (stereo not given) | 106% (inactive)
CN(CCS(=O)(=O)c1ccc(Cl)cc1)Cc1cccnc1 | 85% (inactive)
CC(=O)c1ccc(NC(=O)c2cc(CC(C)C)on2)cc1 | 106% (inactive)
CC(C)(C)Nc1nc(NC(C)(C)C)nc(-n2ccnc2)n1 | 79.9% (inactive)
O=C(NC(=S)Nc1ccc(F)cc1)C1CCCCC1 | 89.2% (inactive)
COC(=O)COc1cccc(NC(=O)c2ccc(Cl)cc2)c1 | 106% (inactive)
Cc1cc(NC(=O)COc2ccccc2)ccc1Cl | 90.2% (inactive)
Cc1cc(OCC(=O)Nc2ccncc2)ccc1Br | 108% (inactive)
Cc1cc(Br)ccc1OCC(=O)NNC(=O)C(=O)Nc1ccccc1 | 102% (inactive)
CCc1ccc(NC(=O)C(=O)NNC(=O)COc2cccc(OC)c2)cc1 | 97.4% (inactive)
O=C(NNC(=O)c1ncc(Cl)c(Cl)c1Cl)c1ccc(F)cc1 | 87% (inactive)
CC(C)c1ccc(OCC(=O)NNC(=O)c2cnccn2)cc1 | 91% (inactive)
O=C(Oc1cccnc1)c1ccc(Cl)c(Cl)c1 | 121% (inactive)

Compound | viability
CCc1ccc(OCC(=O)Nc2ccncc2)c(Br)c1 | 96.3% (inactive)
Cc1cc2cc(CNC(=O)C3CCCC3)ccc2n1C | 105% (inactive)
O=C(CCC1CCCCC1)NCc1ccc(F)cc1 | 105% (inactive)
Clc1ccc(SCCCCN2CCNCC2)cc1 | 85% (inactive)
O=C(NCC1CCCCC1)c1ccc([N+](=O)[O-])cc1 | 94.3% (inactive)
CCCCOC(=O)c1ccc(NC(=O)c2nn(C)cc2Br)cc1 | 79.3% (inactive)
O=C(NCCSc1ccccc1)c1ccc(Br)cc1 | 107% (inactive)
Cc1ccc2cc(/C=N/NC(=O)[C@H](C)NC(=O)OC(C)(C)C)c(Cl)nc2c1 | 95.6% (inactive)
CN1CC(=O)NC1=NC(=O)C12CC3CC(CC(C3)C1)C2 | 77.2% (inactive)
CCOC(=O)c1csc(NC(=O)COc2ccc(Cl)cc2Cl)n1 | 98.5% (inactive)
Cc1cc(Br)ccc1OCCCCN1CCCCC1 | 80.3% (inactive)
CCOc1ccc(Cn2c(=O)oc3ccccc32)cc1 | 102% (inactive)
CC1C/C(=N/N2C(=O)CSC2=S)CC(C)(C)C1 (stereo not given) | 96.3% (inactive)
C/C(=N/NC(=O)c1ccncc1)C1=C(O)CC(C)(C)CC1=O | 107% (inactive)
CC1=C(/C=C/C(C)=N\NC(=O)c2ccncc2)C(C)(C)CCC1 | 95.3% (inactive)
C=CCNCC(=O)N1N=C(c2ccc3ccccc3c2)CC1c1ccc(OC)cc1 (stereo not given) | 76.9% (inactive)
CCn1nnc(NC(=O)c2sc3ccccc3c2Cl)n1 | 93.4% (inactive)
CCn1ccc(C(=O)Nc2cccc(Cl)c2)n1 | 99.4% (inactive)
CCCc1cc(C(=O)Nc2cccc(C(C)=O)c2)no1 | 104% (inactive)
CC(C)(C)c1ccc(OCCC(=O)OCC(=O)NC2CCCCC2)cc1 | 80.5% (inactive)
COC(=O)CCC(=O)Nc1sc(Cc2ccccc2)c(C)c1C(N)=O | 93.4% (inactive)
COc1ccc(C(CNC(=O)c2cccc(NS(=O)(=O)c3ccc(C)c(F)c3)c2)N2CCCC2)cc1 (stereo not given) | 92% (inactive)
Cc1noc2ncnc(Sc3ccc(Br)cc3)c12 | 72.2% (inactive)
COC(=O)c1ccccc1Sc1ncnc2onc(C)c12 | 87.7% (inactive)
